Results published in the antibiotic and cytotoxicity screens of Wong et al. (2023).
The campaign covered roughly 39,000 compounds. About 3,300 (8.5%) were called active. The sample as a whole holds a higher share of actives than the screen did.

The molecules below were run on HepG2 (assay: cytotoxicity call (relative viability < 0.9)). Conditions: 10 µM.

| Compound | cytotoxicity call |
| --- | --- |
| Cc1noc(C)c1S(=O)(=O)N(C)C[C@H]1Oc2ccc(NC(=O)NC(C)C)cc2CC(=O)N([C@H](C)CO)C[C@@H]1C | inactive |
| C[C@@H]1CN([C@@H](C)CO)C(=O)c2cccc(NS(=O)(=O)c3ccc(Cl)cc3)c2O[C@@H]1CN(C)Cc1ccc(C(=O)Nc2ccccc2N)cc1 | active |
| COC(=O)C[C@](O)(CCCC(C)(C)O)C(=O)O[C@@H]1C(OC)=C[C@]23CCCN2CCc2cc4c(cc2[C@H]13)OCO4 | active |
| OCc1cccc(CO)c1F | inactive |
| C[C@@H]1CN([C@H](C)CO)C(=O)c2cc(NC(=O)Nc3ccc(C(F)(F)F)cc3)ccc2O[C@@H](C)CCCCO[C@@H]1CN(C)S(=O)(=O)c1cccs1 | inactive |
| COC(=O)CNC(=O)c1ccc(S(=O)(=O)N2CCOCC2)cc1 | inactive |
| C[C@H]1CN([C@@H](C)CO)C(=O)Cc2cc(NC(=O)Nc3ccc4c(c3)OCO4)ccc2O[C@@H]1CN(C)Cc1ccc(-c2ccccc2)cc1 | active |
| COc1ccccc1-c1ccc2c(c1)O[C@H](CN(C)CC1CCOCC1)[C@@H](C)CN([C@H](C)CO)S2(=O)=O | inactive |
| COc1ccc(CN(C)C[C@H]2OCCCC[C@@H](C)Oc3ccc(NC(=O)c4ccncc4)cc3C(=O)N([C@H](C)CO)C[C@@H]2C)cc1 | inactive |
| CCN(CC)CCNC(C(=O)OCCC(C)C)c1ccccc1.Cl.Cl (stereo unspecified) | inactive |
| O=C(/C=C/c1ccc(O)c(O)c1)O[C@H]([C@H](OC(=O)/C=C/c1ccc(O)c(O)c1)[C@H](OC(=O)/C=C/c1ccc(O)c(O)c1)C(=O)O)[C@@H](OC(=O)/C=C/c1ccc(O)c(O)c1)C(=O)O | inactive |
| COC(=O)C1C(O)CCC2CN3CCc4c([nH]c5ccccc45)C3CC21.Cl (stereo unspecified) | inactive |
| C[C@@H]1CN([C@H](C)CO)C(=O)Cc2cc(NC(=O)Nc3ccc(C(F)(F)F)cc3)ccc2O[C@@H]1CN(C)Cc1ccc(C(F)(F)F)cc1 | active |
| Cc1ccc(S(=O)(=O)N(C)C[C@@H]2OCCCC[C@H](C)Oc3ccc(NC(=O)Nc4ccc(F)cc4)cc3C(=O)N([C@H](C)CO)C[C@@H]2C)cc1 | inactive |
| CN(C)CCN(Cc1ccc(Cl)cc1)c1ccccn1.Cl | inactive |
| Cc1noc(C)c1S(=O)(=O)Nc1ccc2c(c1)C(=O)N([C@@H](C)CO)C[C@@H](C)[C@H](CN(C)C(=O)Nc1ccc(C(F)(F)F)cc1)OCCCC[C@@H](C)O2 | inactive |
| C[C@@H]1CN([C@H](C)CO)C(=O)c2cc(NS(=O)(=O)c3ccc(Cl)cc3)ccc2O[C@H]1CN(C)Cc1ccc(C(F)(F)F)cc1 | inactive |
| CCCCCCCCCc1ccc(OCCOCCOCCOCCOCCOCCOCCOCCOCCO)cc1 | active |
| COc1ccc(S(=O)(=O)N2C[C@@H](O)COC[C@H]3O[C@H](CC(=O)N[C@H]4CCN(Cc5ccccc5)C4)CC[C@@H]32)cc1 | inactive |
| O=C(C[C@@H]1C=C[C@@H](NC(=O)c2cnccn2)[C@H](CO)O1)NCc1ccccc1F | inactive |
| CCOC(=O)c1cccc([C@@H]2CC(=O)N(C(=O)OCc3ccccc3)[C@@H]2C(=O)Nc2cccc3cccnc23)c1 | inactive |

| Compound | cytotoxicity call |
| --- | --- |
| Cc1ccc(S(=O)(=O)N2C[C@H](O)COC[C@@H]3O[C@H](CC(=O)NCCCN(C)C)CC[C@H]32)cc1 | inactive |
| CS(=O)(=O)CS(=O)(=O)C1=C(N2CCOCC2)C2CCN1CC2 | inactive |
| C[C@@H]1CCCCO[C@H](CN(C)C(=O)Nc2ccc(C(F)(F)F)cc2)[C@H](C)CN([C@H](C)CO)C(=O)c2cc(NC(=O)Cc3ccccc3)ccc2O1 | inactive |
| CO[C@H]1CN(C)C(=O)c2ccc(NS(C)(=O)=O)cc2OC[C@H](C)N(C(=O)c2ccc3c(c2)OCO3)C[C@H]1C | inactive |
| Cc1cnc(CNC(=O)c2c(=O)c3ccc(N4CCCN(C)CC4)nc3n3c2sc2ccccc23)cn1 | inactive |
| COc1c(O)cc2c(c1O)C1OC(CO)C(O)C(O)C1OC2=O (stereo unspecified) | inactive |
| COc1ccc(C#Cc2ccc3c(c2)O[C@H](CN(C)C(=O)c2ccccn2)[C@H](C)CN([C@@H](C)CO)S3(=O)=O)cc1 | active |
| c1ccc2cc3nc4c(ccc5ccccc54)nc3cc2c1 | inactive |
| COc1ccc(S(=O)(=O)N(C)C[C@H]2Oc3ccc(NC(=O)c4ccncc4)cc3C(=O)N([C@@H](C)CO)C[C@@H]2C)cc1 | inactive |
| COc1ccc(S(=O)(=O)Nc2ccc3c(c2)C(=O)N([C@H](C)CO)C[C@H](C)[C@H](CN(C)Cc2ccc(Oc4ccccc4)cc2)O3)cc1 | inactive |
| C[C@H]1CN([C@@H](C)CO)C(=O)Cc2cc(NC(=O)Nc3cccc4ccccc34)ccc2O[C@@H]1CN(C)Cc1ccc(C(F)(F)F)cc1 | inactive |
| O=S(=O)(O)NC1CCCCC1 [listing 2 of 2 here] | active |
| C[C@H]1CCCCO[C@H](CN(C)CC2CCCCC2)[C@@H](C)CN([C@@H](C)CO)C(=O)c2cc(NS(=O)(=O)c3ccc(F)cc3)ccc2O1 | active |
| CO[C@H]1CN(C)C(=O)c2ccc(NS(=O)(=O)c3cn(C)cn3)cc2OC[C@H](C)N(Cc2cccc(F)c2)C[C@H]1C | inactive |
| CN(C)CC(=O)N[C@H]1CC[C@H](CCNS(=O)(=O)c2ccccc2)O[C@H]1CO | inactive |
| O=C(CCCCCCC(=O)Nc1ccc([C@H]2C[C@@H](CSc3nc(-c4ccccc4)c(-c4ccccc4)o3)O[C@H](c3ccccc3)O2)cc1)NO | inactive |
| C[C@@H]1CN([C@@H](C)CO)C(=O)c2cccc(NC(=O)CCCCCC(=O)Nc3ccccc3N)c2O[C@H]1CN(C)Cc1ccc(-c2ccccc2)cc1 | inactive |
| O=S(=O)(O)NC1CCCCC1 [listing 1 of 2 here] | inactive |
| C[C@H]1CN([C@@H](C)CO)C(=O)c2cc(NC(=O)Nc3cccc4ccccc34)ccc2O[C@H]1CN(C)Cc1ccccc1 | inactive |
| O=C(C[C@@H]1C=C[C@H](NC(=O)C2CC2)[C@@H](CO)O1)NCCCN1CCOCC1 | inactive |
